According to PubChem BioAssay AID720492 (Broad Institute, 2013):
The source made the active and inactive calls.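 How the source made its calls: active means unnormalized dose curve rising to cross level 40 at or below the top tested dose; inconclusive means flat fit at moderately raised activity, or poor fit; inactive means the rest.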

Test: miR-27b level by RT-PCR, dose response, miR-122 / miR-27b project, Huh7 cells, cherry-pick, activator set (AID 720492)
Settings: Huh7 miR-27b levels, qRT-PCR, 48 h; series mostly up to 35 µM

outcome, inactive:
CO[C@@H]1CN(C)C(=O)c2cc(NC(=O)c3ccc4c(c3)OCO4)ccc2OC[C@H](C)NC[C@@H]1C, CN1C(=O)c2cc(NC(=O)c3cccc(F)c3)ccc2OC[C@@H]2O[C@@H](CC(=O)O)CC[C@H]21, CN1C(=O)c2cc(NC(=O)c3cccc(F)c3)ccc2OC[C@@H]2O[C@@H](CC(=O)O)CC[C@@H]21, CO[C@@H]1CN(C)C(=O)c2cc(NC(=O)c3cccc(Oc4ccccc4)c3)ccc2OC[C@H](C)NC[C@@H]1C, C[C@H]1CN([C@@H](C)CO)S(=O)(=O)c2ccc(C#Cc3ccncc3)cc2O[C@@H]1CN(C)C(=O)C1CCOCC1, CNC[C@@H]1Oc2cc(C#CC3CCCCC3)ccc2S(=O)(=O)N([C@@H](C)CO)C[C@@H]1C, COCC(=O)N(C)C[C@H]1Oc2cc(-c3ccccc3F)ccc2S(=O)(=O)N([C@@H](C)CO)C[C@H]1C, COc1cccc(-c2ccc3c(c2)O[C@H](CN(C)C(=O)C2CCOCC2)[C@H](C)CN([C@@H](C)CO)S3(=O)=O)c1, COCC(=O)N(C)C[C@H]1Oc2cc(-c3ccc(C#N)cc3)ccc2S(=O)(=O)N([C@H](C)CO)C[C@H]1C, C[C@@H]1CN([C@H](C)CO)S(=O)(=O)c2ccc(C#Cc3ccncc3)cc2O[C@@H]1CN(C)C(=O)C1CCOCC1, C[C@@H]1CN([C@@H](C)CO)S(=O)(=O)c2ccc(C#Cc3ccncc3)cc2O[C@H]1CN(C)C(=O)C1CCOCC1, C[C@@H]1CN([C@H](C)CO)S(=O)(=O)c2ccc(/C=C/c3ccccc3)cc2O[C@@H]1CN(C)C(=O)c1cccnc1, COCC(=O)N(C)C[C@H]1Oc2cc(-c3ccccc3F)ccc2S(=O)(=O)N([C@H](C)CO)C[C@H]1C, C[C@H]1CN([C@@H](C)CO)C(=O)c2cc(-c3ccc(C#N)cc3)cnc2O[C@H]1CN(C)C(=O)Nc1ccc(C(F)(F)F)cc1, CCCC#Cc1ccc2c(c1)O[C@H](CN(C)C(=O)COC)[C@H](C)CN([C@@H](C)CO)S2(=O)=O, CN1C(=O)c2cc(NC(=O)c3cccc(F)c3)ccc2OC[C@H]2O[C@H](CC(=O)O)CC[C@@H]21, COc1ccc(-c2cnc3c(c2)C(=O)N([C@@H](C)CO)C[C@H](C)[C@H](CN(C)S(=O)(=O)c2ccc(OC)cc2)O3)cc1, C[C@H](CO)N1C[C@H](C)[C@@H](CN(C)C(=O)C2CCOCC2)Oc2cc(C#Cc3ccncc3)ccc2S1(=O)=O, COc1ccc(S(=O)(=O)N(C)C[C@@H]2Oc3ncc(/C=C/c4ccccc4)cc3C(=O)N([C@@H](C)CO)C[C@@H]2C)cc1, C[C@@H]1CN([C@H](C)CO)S(=O)(=O)c2ccc(C#Cc3ccncc3)cc2O[C@H]1CN(C)C(=O)C1CCOCC1, CO[C@@H]1CN(C)C(=O)c2cc(NS(=O)(=O)c3ccc(Oc4ccccc4)cc3)ccc2OC[C@H](C)NC[C@@H]1C
